Compound activity: PubChem BioAssay, several laboratories
Only a selection was taken, and hits are over-represented in it overall.
D1 mod: D1 CRE-luciferase signal change, two-sided – cell-based, HEK293 D1, dopamine EC30, D1 allosteric modulator project, primary screen; hit rate 5.9% among 58,000; B-score at 10 µM; dopamine EC30 potentiation; actives deviate in either direction;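 active = luminescence count or its row- and column-corrected plate score outside the 99.7% band of the plate's sample wells, on either side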
PLAP activator: PLAP enzyme activators, biochemical, luminescence, HTS. Alkaline phosphatase, placental type (Homo sapiens), P05187. purified PLAP enzyme, luminescent substrate read-out; stronger effect = higher value. activation fold at 20 µM. hit rate 1.2% among 96,000. AID 696, 2007; in the data active = activation fold above about 2
hDAT+cocaine: changed hDAT dopamine uptake under cocaine IC80, either direction, primary screen, cocaine antagonist project, cell-based, LLC-PK1 hDAT, [14C]-dopamine uptake, MLSMR | Sodium-dependent dopamine transporter (Homo sapiens), Q01959 | AID 449768, 2010 | LLC-PK1 hDAT cells, [14C]-dopamine uptake with cocaine IC80; actives deviate in either direction | hit rate 1.3% among 110,000 | B-score at 10 µM;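 active = Z score or B-score, a plate-position-corrected score, falls beyond the plate's 99.7% confidence bounds, in either direction; inactive = both scores lie inside the 99.7% bounds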;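 also: scored against the spread of the other compound wells on the same plate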
Target sequence (Q01959 whole entry, looked up): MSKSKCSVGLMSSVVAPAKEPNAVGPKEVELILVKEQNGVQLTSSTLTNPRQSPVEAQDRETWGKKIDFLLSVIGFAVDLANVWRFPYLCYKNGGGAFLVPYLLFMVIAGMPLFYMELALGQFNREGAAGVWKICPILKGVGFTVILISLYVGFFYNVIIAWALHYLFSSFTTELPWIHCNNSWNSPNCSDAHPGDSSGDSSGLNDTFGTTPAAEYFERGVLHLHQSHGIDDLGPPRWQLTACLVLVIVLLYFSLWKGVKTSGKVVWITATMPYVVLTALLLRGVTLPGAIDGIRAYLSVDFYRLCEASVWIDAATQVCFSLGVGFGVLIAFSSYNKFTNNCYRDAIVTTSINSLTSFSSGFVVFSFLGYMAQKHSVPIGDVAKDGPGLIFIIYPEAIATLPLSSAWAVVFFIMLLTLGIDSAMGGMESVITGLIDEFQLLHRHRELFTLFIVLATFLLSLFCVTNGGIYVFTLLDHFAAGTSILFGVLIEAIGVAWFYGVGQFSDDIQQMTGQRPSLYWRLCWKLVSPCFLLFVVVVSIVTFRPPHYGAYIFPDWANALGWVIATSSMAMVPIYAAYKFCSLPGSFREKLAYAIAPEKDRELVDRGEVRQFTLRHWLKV
HePTP inh: inhibitors of human HePTP phosphatase, primary screen, biochemical, absorbance, leukemia target. Tyrosine-protein phosphatase non-receptor type 7 (Homo sapiens), P35236. recombinant HePTP phosphatase activity, OD absorbance. inhibition, % at 20 µM. hit rate 0.64% among 110,000; in the data active = inhibition above about 50%;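 also: plate controls were vehicle for no effect and reference inhibitor for full effect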
Candida biofilm: clotrimazole potentiators killing Candida biofilms, primary screen, with clotrimazole, Alamar Blue. hit rate 0.14% among 85,000. C. albicans biofilm + clotrimazole. inhibition, % at 6 µM;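 active = inhibition above 20%; inactive = inhibition below 20%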;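 also: preformed 24 hr biofilms exposed to compound for 48 hr; 0% = biofilm without compound and 100% = blank killed by clotrimazole plus chlorhexidine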
TNAP act mid DEA: human TNAP enzyme activators, primary screen, biochemical, luminescent, intermediate phosphate acceptor level. activation factor at 20 µM. Alkaline phosphatase, tissue-nonspecific isozyme (Homo sapiens), P05186. purified TNAP, CDP-star luminescence, 100 mM DEA, 30 min; stronger effect = higher value; scale: 0 levamisole-inhibited, 1 vehicle-only enzyme. AID 813, 2007. 64,000 tested, under 10 active;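 active = activation factor of at least 2 at 20 µM, relative to controls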
Active calls of the source: *; . = no result shown.

SMILES | D1 mod | PLAP activator | hDAT+cocaine | HePTP inh | Candida biofilm | TNAP act mid DEA
CCOc1ccc(NC(=O)CN(Cc2ccccc2)S(C)(=O)=O)cc1 | . | . | 0.739 | . | 7.7 | .
CCOC(=O)N1CCN(C(=O)COc2ccccc2OC)CC1 | -0.737 | 1 | 1.04 | 5.4 | -1.9 | 1
CC1=NN(c2ccccc2)C(=O)C1C=C1C(=O)NC(=S)NC1=O (stereo not drawn) | . | . | . | 54.5* | . | .
CCCCc1ccc(NC(=O)c2c(C)noc2C)cc1 | -0.241 | 2* | 1.6 | 5.2 | 7.9 | 1
Cc1cc(SCC(=O)N/N=C/c2ccc(O)c(O)c2O)c(C)cc1Br | . | 2.2* | 1.32 | . | . | .
O=C(/C=C/c1cccc([N+](=O)[O-])c1)Nc1ccc2nn(-c3ccccc3)nc2c1 | . | . | . | 102.3* | . | .
COc1ccc(/C=C/C(=O)Nc2ccc3nn(-c4ccc(F)cc4)nc3c2)cc1 | . | . | . | 56.6* | . | .
CCc1ccccc1NC(=O)c1c(NC(=O)c2ccco2)sc2c1CCCC2 | . | . | . | 5.2 | . | .
Cc1cc(C)nc(N2CCC(C(=O)NC3CCCc4ccccc43)CC2)n1 (stereo not drawn) | 0.201 | 0.9 | -0.389 | 1.3 | 9.1 | 0.9
O=C(/C=C/c1ccc(OC2CSC2)cc1)c1ccc2c(c1)OCCO2 | . | . | . | -7.6 | . | .
CCc1ccc(-c2nc3cc(NC(=O)c4ccc([N+](=O)[O-])c(C)c4)ccc3o2)cc1 | . | . | . | -17.5 | . | .
COc1ccc2[nH]c(=O)c(C(c3nnnn3C3CCCC3)N3CCN(Cc4ccc5c(c4)OCO5)CC3)cc2c1 (stereo not drawn) | . | 2* | 2 | . | 5.1 | .
CC1=C(C(=O)Nc2ccc(C)cc2)C(c2ccccc2)NC(=S)N1 (stereo not drawn) | . | . | . | 6.1 | . | .
O=C1N/C(=N\c2ccccn2)SC1Cc1ccccc1 (stereo not drawn) | . | . | . | -3.8 | . | .
Cc1[nH]c2ccc(-c3nnc(SCC(=O)NCc4ccco4)n3Cc3ccccc3)cc2c1C | 0.0394 | 2.1* | 1.98 | 7.6 | 3.6 | 0.9
Cc1ccccc1C(=O)NNC(=S)NC(=O)COc1ccccc1 | . | 2.4* | -0.752 | . | . | .
Cc1cc(Oc2ccccc2)nc(SCC(=O)Nc2ccc(Cl)cc2Cl)n1 | . | 0.9 | 0.0302 | . | 6.1 | .
O=C1CC(N2CCN(c3cccc(C(F)(F)F)c3)CC2)C(=O)N1c1ccccc1F (stereo not drawn) | -0.937 | 1.6 | 3.16* | -0.2 | 6.4 | 0.9
COc1ccc(OCCSc2ncn[nH]2)cc1 | . | 1.2 | 0.48 | . | 4.8 | .
COc1cccc(NC(=O)C2CCCN(S(=O)(=O)c3ccc(-n4cnnn4)cc3)C2)c1 (stereo not drawn) | -4.12* | 0.9 | 0.876 | 3.9 | 3.2 | 1
CN(C)c1ccc(N=Cc2ccco2)cc1 | -0.0048 | 1.2 | -0.136 | 7.5 | 7.5 | 0.8
CC1CN(c2ccc([N+](=O)[O-])cc2Cl)CC(C)N1/C(=N\O)c1nonc1N (stereo not drawn) | . | . | . | -24.4 | . | .
COc1ccc(C(=O)O/N=C2/C(=O)N(C)c3ccccc32)cc1OC | . | . | . | 8.5 | . | .
CC(=O)c1cccc(NC(=O)Nc2c(C)nn(C)c2C)c1 | 2.07 | 1 | 2.09* | 0.8 | 3.8 | 0.9
COCP(=O)(c1ccccc1)c1ccccc1 | . | 0.9 | 1.51* | -10.1 | 4.1 | .
SMILES | D1 mod | PLAP activator | hDAT+cocaine | HePTP inh | Candida biofilm | TNAP act mid DEA
COc1ccc(C(=O)Nc2ccccc2NC(=O)c2ccco2)cc1OC | . | 1 | 2.77* | 12.7 | 3.9 | 0.9
COc1ccc(NC(=O)COn2nnc3ccc(Cl)cc32)cc1OC | -2.6* | 1.2 | 0.601 | 6.1 | 5.5 | 0.9
Cc1cccc(N2C(=O)/C(=C/c3ccco3)SC2=S)c1C | . | . | . | 23.3 | . | .
CCc1ccc(C2C(C(=O)OC3CCCC3)=C(C)NC3=C2C(=O)CCC3)cc1 (stereo not drawn) | . | . | . | -22.7 | . | .
O=C1C=C(c2ccc(Cl)cc2)OC2(CCCC2)O1 | . | 0.9 | -2.57* | . | -2.8 | .
COc1ccccc1N1CCN(C(=O)CSc2ccccc2)CC1 | . | 1.3 | 1.92 | . | 4.8 | .
O=C(CSc1nnc2scc(-c3ccccc3)n12)N1CCN(Cc2ccccc2)CC1 | 1.39 | 1.8 | 2.09* | 4.9 | -4.6 | 1
COC(=O)C1=C(C)NC(=O)/C1=C\c1ccc(C(=O)O)cc1 | . | . | . | 4.6 | . | .
CCn1cc(C(=O)O)c(=O)c2cc(F)c(N3CCN(C)CC3)cc21 | . | . | -0.198 | . | . | .
Nc1nc2ccc(Oc3ccccc3)cc2s1 | -4.54* | 1.1 | -0.844 | 9.2 | 15.8 | 0.9
Nc1nc(SCC(=O)N2N=C3/C(=C/c4ccco4)CCCC3C2c2ccco2)n[nH]1 (stereo not drawn) | . | 2.1* | 0.359 | . | . | .
CN1C(=S)SC(/[N+]([O-])=C\c2ccco2)C1(C)C (stereo not drawn) | -5.78* | 0.8 | 0.401 | -12.0 | 3.9 | 0.9
COc1ccccc1/C=C1\SC(N2CCCCC2)=NC1=O | . | . | . | 5.9 | . | .
Cc1cc(C)c(NC(=O)c2ccc(CN3CCc4ccccc4C3)cc2)c(C)c1 | . | 2.3* | 1.79 | . | . | .
COc1ccc(-c2noc(-c3ccc(I)cc3)n2)cc1 | . | . | . | -2.5 | . | .
O=C(NCCCn1ccnc1)c1cn(-c2ccccc2)nc1-c1ccc(F)cc1 | 0.115 | 2.3* | 1.22 | 1.5 | 4.6 | 1.2
CCOC(=O)c1[nH]c(C)c(C(=O)OCC(=O)N2CCc3ccccc32)c1C | . | 1 | -1.09 | . | 3.7 | .
OCCNc1cc(-n2nc(-c3ccccc3)cc2-c2ccccc2)ncn1 | 1.62 | 1.4 | 3.71* | 9.7 | 2.5 | 1
COc1ccc(C(=O)OCCN2C(=O)c3ccccc3C2=O)cc1OC | 5.69* | . | . | 2.6 | . | 0.9
O=c1cc(Nc2ccc3c(c2)OCO3)[nH]c(=O)n1-c1ccc(Br)cc1 | -7.65* | . | 0.0526 | 4.1 | 1.1 | 1
O=C(COc1cc(Cl)ccc1Cl)Nc1ccc2c(c1)OCCO2 | . | . | . | -3.6 | . | .
Cc1cccc(C(C)C)c1NC(=O)c1cccc(Br)c1 | . | . | . | 7.4 | . | .
Cc1ccc(-n2ncc3c(NCc4ccco4)ncnc32)c(C)c1 | -0.792 | 1.1 | -0.0437 | 11.0 | 5.6 | 0.9
CC(C)c1ccc(/C=C2/SC(=S)N(CN3CCOCC3)C2=O)cc1 | . | . | . | 7.7 | . | .
